Assay results: the supplement of paper PMC9262897, “Low-cost anti-mycobacterial drug discovery using engineered E. coli” (Nature Communications, 2022)
Counter-ions that a name gives are not always drawn. ± gives the standard deviation of the averaged measurements.

Legend:
Assay in all cases: growth (OD600 after 10 h); higher = more growth (less inhibition)
[1] = test system: E. coli TESEC Alr+ wild-type control; conditions: compound 0.1 mM; raw OD600 reference: median of DMSO wells 0.241, cell-free background 0.041
Procedure: (§1)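 TESEC Mtb Alr E. coli, or the Alr+ wild-type control, in 384-well plates with Prestwick library compounds at 0.1 mM and 1% DMSO, across arabinose induction levels of 1E3 to 1E7 nM. Growth is read as OD600 after 10 h at 37 °C in triplicate biological replicates.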

E. coli TESEC Mtb Alr [2] = conditions: compound 0.1 mM
Procedure: as §1

E. coli TESEC Mtb Asd = conditions: compound 0.1 mM
Procedure: (§2)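 TESEC E. coli strains in which the native enzyme is deleted and replaced by arabinose-inducible Mtb Asd, DapB, CysH or TrpD, each grown in its selective medium. Strains were screened against the Prestwick library at 0.1 mM and 1% DMSO in 384-well format at low and high arabinose induction. Growth is read as OD600 after 10 h in triplicate.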

E. coli TESEC Mtb DapB = conditions: compound 0.1 mM
Procedure: as §2

[3] = test system: E. coli TESEC Alr+ wild-type control; conditions: compound 0.1 mM; raw OD600 reference: median of DMSO wells 0.49, cell-free background 0.052
Procedure: (§3)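 TESEC Mtb Alr E. coli (ΔaraC ΔtolC ΔentC Δalr ΔdadX, arabinose-inducible Mtb Alr) or the Alr+ wild-type control strain, grown in defined M9-fructose medium without D-alanine in 96-well plates with Prestwick library compounds at 0.1 mM and 1% DMSO. Low Alr induction is 0.1 µM arabinose and high induction is 10 mM arabinose.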

E. coli TESEC Mtb Alr [4] = conditions: compound 0.1 mM; remark: listed apart in the source
Procedure: as §3

[5] = arabinose 1000 nM, raw OD600 reference: median of DMSO wells 0.294, cell-free background 0.041
[6] = arabinose 10000 nM, raw OD600 reference: median of DMSO wells 0.264, cell-free background 0.041
[7] = arabinose 100000 nM, raw OD600 reference: median of DMSO wells 0.201, cell-free background 0.041
[8] = arabinose 1000000 nM, raw OD600 reference: median of DMSO wells 0.193, cell-free background 0.041
[9] = arabinose 10000000 nM, raw OD600 reference: median of DMSO wells 0.146, cell-free background 0.041
[10] = arabinose induction (level): High, raw OD600 reference: median of DMSO wells 0.331, cell-free background 0.041
[11] = arabinose induction (level): Low, raw OD600 reference: median of DMSO wells 0.417, cell-free background 0.041
[12] = arabinose induction (level): High, raw OD600 reference: median of DMSO wells […], cell-free background 0.041
[13] = arabinose induction (level): Low, raw OD600 reference: median of DMSO wells 0.227, cell-free background 0.041
[14] = arabinose 100 nM, raw OD600 reference: median of DMSO wells 0.413, cell-free background 0.052
[15] = arabinose 10000000 nM, raw OD600 reference: median of DMSO wells […], cell-free background 0.052

Compound	growth [1]	growth (E. coli TESEC Mtb Alr [2]; [5])	growth (E. coli TESEC Mtb Alr [2]; [6])	growth (E. coli TESEC Mtb Alr [2]; [7])	growth (E. coli TESEC Mtb Alr [2]; [8])	growth (E. coli TESEC Mtb Alr [2]; [9])	growth (E. coli TESEC Mtb Asd; [10])	growth (E. coli TESEC Mtb Asd; [11])	growth (E. coli TESEC Mtb DapB; [12])	growth (E. coli TESEC Mtb DapB; [13])	growth [3]	growth (E. coli TESEC Mtb Alr [4]; [14])	growth (E. coli TESEC Mtb Alr [4]; [15])
N=C(N)NCc1cccc(I)c1 [Iobenguane sulfate]	0.231 ± 0.005	0.289 ± 0.0045	0.267 ± 0.0098	0.238 ± 0.029	0.202 ± 0.012	0.149 ± 0.011	0.29 ± 0.018	0.425 ± 0.056	0.188 ± 0.0051	0.265 ± 0.04	0.488 ± 0.019	0.409 ± 0.016	0.384 ± 0.013
COc1ccc2c(c1)N(C[C@H](C)CN(C)C)c1ccccc1S2 [Methotrimeprazine maleat salt]	0.187 ± 0.0042	0.25 ± 0.015	0.274 ± 0.015	0.2 ± 0.0049	0.139 ± 0.0095	0.179 ± 0.002	0.131 ± 0.0046	0.2312 ± 0.0023	0.1934 ± 0.0013	0.211 ± 0.012	0.477 ± 0.023	0.402 ± 0.0072	0.282 ± 0.02
N=C(N)NCCN1CCCCCCC1 [Guanethidine sulfate]	0.255 ± 0.0095	0.298 ± 0.027	0.266 ± 0.0054	0.24 ± 0.012	0.173 ± 0.011	0.168 ± 0.011	0.291 ± 0.094	0.366 ± 0.069	0.205 ± 0.0096	0.247 ± 0.008	0.468 ± 0.04	0.419 ± 0.008	0.384 ± 0.015
CC#C[C@]1(O)CC[C@H]2[C@@H]3CCC4=CC(=O)CCC4=C3[C@@H](c3ccc(N(C)C)cc3)C[C@@]21C [Mifepristone]	0.142 ± 0.0098	0.181 ± 0.013	0.207 ± 0.016	0.138 ± 0.0049	0.0733 ± 0.003	0.1374 ± 0.00076	0.241 ± 0.077	0.216 ± 0.015	0.199 ± 0.0078	0.236 ± 0.013	0.337 ± 0.037	0.411 ± 0.009	0.116 ± 0.012
CC(C)C(=O)Nc1ccc([N+](=O)[O-])c(C(F)(F)F)c1 [Flutamide]	0.191 ± 0.0072	0.189 ± 0.0088	0.161 ± 0.0036	0.203 ± 0.0051	0.0619 ± 0.00076	0.0856 ± 0.0029	0.156 ± 0.024	0.165 ± 0.01	0.177 ± 0.013	0.218 ± 0.039	0.506 ± 0.0074	0.383 ± 0.036	0.16 ± 0.036
C#C[C@]1(OC(C)=O)CC[C@H]2[C@@H]3CCC4=C[C@@H](OC(C)=O)CC[C@@H]4[C@H]3CC[C@@]21C [Ethynodiol diacetate]	0.174 ± 0.0051	0.233 ± 0.016	0.215 ± 0.034	0.12 ± 0.0032	0.0855 ± 0.0055	0.161 ± 0.018	0.221 ± 0.012	0.358 ± 0.039	0.161 ± 0.0063	0.165 ± 0.011	0.4 ± 0.018	0.384 ± 0.012	0.118 ± 0.019
c1ccc(CC2=NCCN2)cc1 [Tolazoline hydrochloride]	0.2459 ± 0.0022	0.301 ± 0.018	0.253 ± 0.0071	0.191 ± 0.0077	0.172 ± 0.0039	0.149 ± 0.0054	0.264 ± 0.08	0.435 ± 0.036	0.191 ± 0.017	0.256 ± 0.052	0.493 ± 0.064	0.413 ± 0.007	0.364 ± 0.012
c1ccc2[nH]c(-c3cscn3)nc2c1 [Tiabendazole]	0.222 ± 0.014	0.275 ± 0.0031	0.253 ± 0.011	0.203 ± 0.021	0.188 ± 0.0046	0.15 ± 0.011	0.278 ± 0.085	0.326 ± 0.1	0.186 ± 0.003	0.192 ± 0.023	0.572 ± 0.075	0.408 ± 0.011	0.316 ± 0.015
CCC1(c2ccccc2)NC(=O)N(C)C1=O (centres undefined) [Mephenytoin]	0.249 ± 0.0037	0.299 ± 0.0081	0.287 ± 0.011	0.201 ± 0.014	0.204 ± 0.013	0.152 ± 0.0052	0.235 ± 0.029	0.328 ± 0.072	0.184 ± 0.013	0.24 ± 0.037	0.501 ± 0.091	0.427 ± 0.0055	0.31 ± 0.011
CC(C)NC[C@H](O)COc1ccc(CC(N)=O)cc1 [(S)-(-)-Atenolol]	0.244 ± 0.0056	0.288 ± 0.016	0.2708 ± 0.0025	0.214 ± 0.04	0.184 ± 0.0026	0.1491 ± 0.0014	0.287 ± 0.095	0.343 ± 0.051	0.193 ± 0.037	0.222 ± 0.03	0.528 ± 0.092	0.413 ± 0.01	0.341 ± 0.022
CC(C)(C)NC[C@H](O)COc1ccccc1C1CCCC1 [Penbutolol sulfate]	0.211 ± 0.0068	0.225 ± 0.0034	0.321 ± 0.0081	0.162 ± 0.011	0.128 ± 0.0083	0.142 ± 0.013	0.205 ± 0.028	0.295 ± 0.038	0.184 ± 0.013	0.207 ± 0.015	0.429 ± 0.019	0.412 ± 0.0049	0.261 ± 0.047
CC(=O)N[C@@H](CS)C(=O)O [Acetylcysteine]	0.2422 ± 0.0011	0.298 ± 0.0096	0.2731 ± 0.0017	0.203 ± 0.019	0.21 ± 0.012	0.142 ± 0.0051	0.437 ± 0.059	0.393 ± 0.017	0.196 ± 0.014	0.232 ± 0.053	0.475 ± 0.06	0.4122 ± 0.0033	0.344 ± 0.0049
CCOC(=O)OC(C)OC1=C(C(=O)Nc2ccccn2)N(C)S(=O)(=O)c2ccccc21 (centres undefined) [Ampiroxicam]	0.228 ± 0.015	0.27 ± 0.0052	0.255 ± 0.0083	0.183 ± 0.018	0.165 ± 0.007	0.157 ± 0.0076	0.237 ± 0.034	0.339 ± 0.033	0.206 ± 0.024	0.266 ± 0.048	0.582 ± 0.1	0.415 ± 0.01	0.293 ± 0.019
